Among the test systems are DU-145 prostate; K-562 leukemia; MDA-MB-231 breast; RXF 393 renal; SF-268 CNS; SF-539 CNS; UACC-257 melanoma; M14 melanoma; SF-295 CNS; MALME-3M melanoma.
Common to all, as to assay: NCI-60 one-dose screen, 48 h (100 = growth as untreated, 0 = no growth, -100 = all killed)
Common to all, as to conditions: 10 µM unless noted

This passage reports growth results from PubChem BioAssay (NCI).

About 83,000 compounds went through this panel and 20% of them were active in at least one assay; those are over-represented in the sample as a whole.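 Activity criterion: percent growth below 10, measured after cells in 96-well plates were exposed to a single compound concentration for 48 hours.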 A number with no mark means an inactive call. The source made the active and inactive calls.

Consider `COc1ccc(Nc2[nH]n(C3=Nc4ccccc4Sc4ccccc43)c(=O)c2C#N)cc1`, for which the growth in the assay with DU-145 prostate is 67%; with K-562 leukemia, 51.9%; in the assay with MDA-MB-231 breast, 51.2%; with RXF 393 renal it was 59.3%; with SF-268 CNS, 67.2%; in the assay on SF-539 CNS, 45.6%. Also, the growth in the assay with UACC-257 melanoma was 36.3%; in the assay on M14 melanoma it was 55.9%.
On to `Oc1ccccc1/C=N/Nc1nc2ccccc2s1`, for which the growth in the assay on DU-145 prostate was 48%; with K-562 leukemia, 41%; in the assay on MDA-MB-231 breast, 37.7%; with RXF 393 renal it was 86.3%; in the assay with SF-268 CNS it was 32.3%; in the assay on SF-295 CNS, 27.9%. In addition, the growth in the assay on SF-539 CNS is 44.6%; with UACC-257 melanoma it was 58.7%; in the assay with M14 melanoma, 56.6%.
With `NC(=O)c1cc(I)ccc1NC(=O)COc1ccc(Cl)cc1Cl`, the growth was 111% in the assay with DU-145 prostate; 31.5% with K-562 leukemia; 107% in the assay on MDA-MB-231 breast; 99.3% in the assay on RXF 393 renal; 97.5% in the assay with SF-268 CNS; 90.2% in the assay with SF-295 CNS. Further, the growth in the assay on SF-539 CNS was 97%; with UACC-257 melanoma, 89.6%; in the assay on M14 melanoma, 81.5%.
As to `COc1ccc(/C=C(\C#N)c2ccc(OC)cc2)cc1`, the growth is 72.3% in the assay with DU-145 prostate; 20.1% in the assay on K-562 leukemia; 72.8% in the assay with MDA-MB-231 breast; 65.3% with RXF 393 renal; 78.4% in the assay with SF-268 CNS; 47% with SF-295 CNS. The growth is 79.7% with SF-539 CNS, 83.8% with UACC-257 melanoma and 61.9% in the assay on M14 melanoma.
Consider `Cc1ccc(S(=O)(=O)N(c2ccc(Cl)cc2)c2ccc(Br)cc2C(=O)O)cc1`, for which the growth is 117% in the assay with DU-145 prostate; 107% in the assay with K-562 leukemia; 119% in the assay on MDA-MB-231 breast; 100% in the assay on RXF 393 renal; 111% with SF-268 CNS; 112% in the assay on SF-295 CNS. The growth with SF-539 CNS was 102%; in the assay with UACC-257 melanoma, 101%; with M14 melanoma it was 117%.
`Oc1ccc2ccccc2c1C1NN=C(c2ccccc2)S1` (stereo not given): the growth in the assay on DU-145 prostate is 21.1%; with K-562 leukemia, 18.6%; with MDA-MB-231 breast it was 38.7%; with RXF 393 renal, 67%; in the assay with SF-268 CNS it was 20.9%; in the assay on SF-295 CNS, -8.68% (active). Further, the growth with SF-539 CNS is 12%; in the assay on UACC-257 melanoma, -6.81% (active); with M14 melanoma it was -8.91% (active).
Regarding `COc1cc(NC(=O)COc2ccccc2)c(C(N)=O)cc1OC`, the growth was 23.6% in the assay on DU-145 prostate; 7.84% (active) with K-562 leukemia; 51.2% with MDA-MB-231 breast; 6.01% (active) in the assay on RXF 393 renal; 53.4% in the assay with SF-268 CNS; 7.73% (active) with SF-295 CNS. The growth with SF-539 CNS was -23.9% (active); with UACC-257 melanoma it was 51.3%; in the assay with M14 melanoma it was 16.8%.
As for `NC(=O)c1cc(I)ccc1NC(=O)COc1ccccc1`, the growth in the assay with DU-145 prostate is 25%; with K-562 leukemia, 8.23% (active); in the assay with MDA-MB-231 breast it was 27.6%; in the assay with RXF 393 renal, 8.03% (active); in the assay on SF-268 CNS, 46.4%; in the assay with SF-295 CNS it was 12.6%. In addition, the growth is -33.6% (active) in the assay with SF-539 CNS, 61.4% in the assay with UACC-257 melanoma and 0.806% (active) in the assay on M14 melanoma.
With `CC(=O)c1cc(C)c(OC(=O)c2ccccc2)c(C)c1`, the growth is 102% in the assay on DU-145 prostate; 85.7% in the assay on K-562 leukemia; 94.6% in the assay on MDA-MB-231 breast; 98.9% in the assay on RXF 393 renal; 107% in the assay on SF-268 CNS; 107% with SF-295 CNS. The growth was 100% in the assay on SF-539 CNS and 105% with M14 melanoma.
Consider `CCSc1nnc2c3cc(Br)ccc3n(C)c2n1`, for which the growth in the assay with DU-145 prostate was 119%; with K-562 leukemia, 118%; in the assay on MDA-MB-231 breast it was 93.3%; in the assay on RXF 393 renal, 116%; in the assay on SF-268 CNS, 107%; in the assay on SF-295 CNS, 93.7%. Also, the growth is 106% in the assay on SF-539 CNS, 105% in the assay on UACC-257 melanoma and 98.4% in the assay on M14 melanoma.
With `CCN(c1ccc(C(=O)N2CCN(c3ccccc3)CC2)cc1)S(C)(=O)=O`, the growth is 108% in the assay on DU-145 prostate; 96.4% with K-562 leukemia; 94.2% in the assay with MALME-3M melanoma; 119% in the assay with MDA-MB-231 breast; 98.7% in the assay on SF-268 CNS; 103% with SF-539 CNS. For the same compound, the growth in the assay on M14 melanoma was 104%.
`CC(=O)Nc1ccc(S(=O)(=O)N/N=C\c2ccc(Cl)c(Cl)c2)cc1`: the growth in the assay on DU-145 prostate is 110%; in the assay on K-562 leukemia it was 116%; in the assay with MDA-MB-231 breast, 110%; with RXF 393 renal it was 123%; with SF-268 CNS, 100%; with SF-295 CNS, 108%. Moreover, the growth with SF-539 CNS was 111%; with UACC-257 melanoma, 103%; in the assay on M14 melanoma, 102%.
Turning to `O=C1C(Cl)=C(NCCCN2CCOCC2)C(=O)c2ccccc21`, the growth in the assay on DU-145 prostate is 126%; with K-562 leukemia it was 60.3%; in the assay on MDA-MB-231 breast, 97.3%; in the assay with RXF 393 renal, 108%; in the assay with SF-268 CNS it was 106%; in the assay with SF-295 CNS, 109%. Further, the growth in the assay on SF-539 CNS was 125%; with UACC-257 melanoma it was 73.3%; in the assay with M14 melanoma, 101%.
`Cn1c2ccccc2c2nn(C(=O)c3ccccc3)c(=O)nc21`: the growth in the assay with DU-145 prostate was 118%; in the assay on K-562 leukemia it was 112%; in the assay with MDA-MB-231 breast, 120%; in the assay with RXF 393 renal, 101%; with SF-268 CNS, 111%; in the assay with SF-295 CNS, 98.2%. Besides, the results for the growth with SF-539 CNS, in the assay with UACC-257 melanoma and in the assay with M14 melanoma were 106%, 118% and 104%, respectively.
For the compound `COC(=O)/C=C1/CCC2C3CCC4=CC(=O)C(Br)CC4(C)C3C(=O)CC12C` (stereo not given), the growth with DU-145 prostate is 75%; in the assay with K-562 leukemia it was 48.9%; in the assay with MDA-MB-231 breast it was 78%; in the assay with RXF 393 renal, 59.9%; with SF-268 CNS, 95.6%; in the assay with SF-295 CNS, 95.4%. The growth was 97.4% with SF-539 CNS and 59.9% with M14 melanoma.
